Shown are actives, neighbours in structure and some others; about 28% of the full set was active somewhere.
CYP2C9 inh = inhibitors of human CYP2C9. inhibition, % at 5 µM. CYP2C9 Supersomes, luciferin-H conversion, luminescence. 20% of 96,000 active. AID 777. P11712;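 active = blocking of liver enzyme CYP2C9 beyond about 50% at 5 µM, limit read from the data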
CYP2C19 activ = cytochrome P450 2C19 (human) activation; recombinant CYP2C19, luciferin-H EGE luminescence; active compounds read high; 0 = fully inhibited enzyme, 1 = untreated enzyme; P33261; activation factor at 5 µM; 96,000 tested, under 10 active;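 active = activation factor of at least 2 at 5 µM in the primary screen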;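 note: 0 = wells with 2.5 mM tranylcypromine and 1 = vehicle-only wells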
Target sequence (P33261 whole entry, looked up): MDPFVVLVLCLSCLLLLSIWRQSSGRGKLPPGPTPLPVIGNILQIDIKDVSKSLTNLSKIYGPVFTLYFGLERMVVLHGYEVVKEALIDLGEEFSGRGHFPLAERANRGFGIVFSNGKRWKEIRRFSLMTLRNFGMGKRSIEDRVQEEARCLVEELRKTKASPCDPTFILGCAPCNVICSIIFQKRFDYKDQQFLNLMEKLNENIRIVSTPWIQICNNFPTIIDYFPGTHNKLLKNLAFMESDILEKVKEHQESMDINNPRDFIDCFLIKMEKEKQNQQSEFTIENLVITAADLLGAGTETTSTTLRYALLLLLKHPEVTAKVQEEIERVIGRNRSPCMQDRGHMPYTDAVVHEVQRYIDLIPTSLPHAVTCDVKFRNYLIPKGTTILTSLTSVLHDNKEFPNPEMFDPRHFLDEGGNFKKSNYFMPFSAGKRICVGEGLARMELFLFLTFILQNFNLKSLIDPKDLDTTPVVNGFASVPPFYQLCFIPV
CD11b adhes inh = inhibitors of human CD11b/CD18 binding to fibrinogen; P05107+P11215; K562 CD11b/CD18 adhesion to fibrinogen, ATPlite luminescence; Mn2+ added to activate the integrin; inhibition, % at 10 µM; 0.54% of 93,000 active;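 active = primary inhibition of 50% or more at 10 µM, then 40% or more on retest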
CYP2C19 inhib = inhibitors of human CYP2C19 | P33261 | CYP2C19 Supersomes, luciferin-H EGE luminescence, 30 min | inhibition, % at 5 µM | 21% of 96,000 active | AID 778;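 active = CYP2C19 inhibition above a set limit at 5 µM in the primary screen, cut at about 50% in these data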;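 note: plate controls were negative control wells for no effect and 2.5 mM tranylcypromine positive control for full effect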
CYP2C9 activ = CYP2C9 (human) activation; recombinant CYP2C9, luciferin-H conversion, luminescence; active compounds read high; factor 1 = untreated enzyme, 0 = blocked; activation factor at 5 µM; 1.4% of 96,000 active;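 active = activation factor of 2 or more for CYP2C9 at a 5 µM dose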;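 note: 0 = sulfaphenazole-blocked wells and 1 = vehicle-only wells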
Mac1 fbg enh = CD11b/CD18-fibrinogen binding enhancement. activation, % at 10 µM. AID 1499. K562 CD11b/CD18 adhesion to fibrinogen, ATPlite luminescence. 0.07% of 93,000 active. P05107+P11215;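 active = 10 µM primary screen giving 50% or more activity, confirmed by 40% or more on retest at that dose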
* hit, by the source's call; · = no result given.

SMILES | CYP2C9 inh | CYP2C19 activ | CD11b adhes inh | CYP2C19 inhib | CYP2C9 activ | Mac1 fbg enh
CCOC(=O)/C=C1\SCC(=O)N1CC(O)CN1C(=O)CS/C1=C\C(=O)OCC | -2 | 0.8 | -12 | 16 | 1 | 7
C=CCn1c(SCC(=O)N2CC(=O)Nc3ccccc32)nc2scc(-c3cccs3)c2c1=O | 83* | 0.4 | -13 | 63* | 0.2 | 6
C=CCn1c(N)c(C(=O)Nc2ccccc2OC)sc1=S | 85* | 0.2 | -5 | 78* | 0.2 | -6
O=C(/C=C/c1ccccc1)NC(NC(=S)Nc1ccc(Cl)cc1)C(Cl)(Cl)Cl (stereo unspecified) | 70* | 1 | -17 | 3 | 0.3 | 23
COc1ccc(Cl)cc1N1C(=O)C2CCCN2C1c1ccc(F)c(F)c1 (stereo unspecified) | -47 | 0.5 | -4 | 45 | 1.5 | 3
CCCCc1ccc(-c2nc(NC(=O)C3C4CCC(O4)C3C(=O)O)sc2C)cc1 (stereo unspecified) | -8 | 0.9 | · | 6 | 1.1 | ·
CN(C)c1ccc(C=C(c2nnnn2-c2ccccc2)c2nnnn2-c2ccccc2)cc1 | · | · | -10 | · | · | -2
CCc1nnc(NC(=O)c2ccc(COc3ccccc3)o2)s1 | 35 | 0.9 | -22 | 6 | 0.7 | 4
CCOC(=O)c1nnn(-c2nonc2N)c1COc1ccccc1 | 88* | 0.5 | -18 | 48 | 0.1 | -2
CN(C)c1ccc(C2N(C(=O)N3CCOCC3)CCN2S(=O)(=O)c2ccccc2)cc1 (stereo unspecified) | 5 | 0.9 | 3 | 10 | 0.9 | -5
CC(C)n1c(O)c(N=NC(=O)Cn2ccc(C(F)(F)F)n2)c2ccccc21 | · | · | -25 | · | · | 4
Cc1ccc(OCCCC(=O)Nc2ccc(Br)cc2)cc1 | 36 | 0.8 | -29 | 24 | 0.6 | -1
Cc1cc(C)c(S(=O)(=O)N(CC(=O)N2CCCC2)C2CCCCC2)c(C)c1 | 58* | 0.7 | 1 | 28 | 0.4 | -4
O=C(Nc1ccc(Br)cc1Cl)Nn1cnnc1 | -1 | 0.8 | -22 | 19 | 1 | -2
CCCCn1c(C)cc(C)c(S(=O)(=O)c2ccccc2C)c1=O | 41 | 0.5 | 17 | 53* | 0.6 | 2
Cc1ccccc1-c1nc(S(=O)(=O)c2ccc(Cl)cc2)c(NCCN2CCOCC2)o1 | 36 | 0.6 | -6 | 35 | 0.6 | -1
Cc1cc2n(c1)CCn1c(C)ccc1-2 | 70* | 1.1 | -16 | -5 | 0.3 | 93
COC(=O)CC1C(=O)NCCN1C(=O)NC1CCCCC1 (stereo unspecified) | -14 | 1.1 | -3 | -12 | 1.1 | -4
O=C(CSc1nc(-c2ccccc2)cs1)Nc1ccccc1[N+](=O)[O-] | · | · | 24 | · | · | 10
C/C=C(\C)CN1CCN(c2ccccc2F)CC1 | 23 | 0.3 | -24 | 73* | 0.8 | -3
Cc1cc(C)nc(NC(=O)CSc2nc3ccccc3o2)n1 | 19 | 0.4 | -41 | 63* | 0.8 | -3
Cc1cc(C(F)F)n2nc(C(=O)Nc3ccccc3Br)nc2n1 | -21 | 1.2 | -19 | -16 | 1.2 | -2
CCOc1ccc(S(=O)(=O)Nc2ccccc2SC)c2cccnc12 | 71* | 1 | · | 3 | 0.3 | ·
Cc1ccc(S(=O)(=O)C(C#N)c2nc3ccccc3nc2N2CCCC2)cc1 (stereo unspecified) | 55* | 0.1 | 25 | 87* | 0.5 | -1
Cc1ccc(NC(=S)N2CCC(N(C)CC3CCCO3)CC2)c(C)c1 (stereo unspecified) | -6 | 1.1 | -35 | -7 | 1.1 | -2
SMILES | CYP2C9 inh | CYP2C19 activ | CD11b adhes inh | CYP2C19 inhib | CYP2C9 activ | Mac1 fbg enh
COc1ccccc1-n1cnc2cc(NCc3ccco3)ccc21 | -101 | 0.1 | 16 | 93* | 2* | 4
O=C(Nc1nc(N2C(=O)c3ccccc3C2=O)n(-c2ccccc2)n1)c1ccc(Cl)cc1 | 15 | 0.9 | 1 | 12 | 0.8 | -1
CCCOC(=O)CSC1=C(C#N)C(c2ccccc2Cl)CC(=O)N1 (stereo unspecified) | 96* | 0.1 | 0 | 95* | 0 | 1
COC(=O)CSc1nnc(-c2sc3cc(OC)ccc3c2Cl)n1C | -4 | 0.4 | 12 | 56* | 1 | -4
CC(=O)Nc1ccc(S(=O)(=O)N2C3CCCC2CC(NC(=O)C2CCCCC2)C3)cc1 (stereo unspecified) | 27 | 0.9 | 7 | 14 | 0.7 | -2
CCCCc1nc2ccccc2c(=O)n1NC(=O)c1c(O)c2cccc3c2n(c1=O)CCC3 | 53* | 0.9 | -10 | 8 | 0.5 | -1
Cc1ccc(NC(=O)CN(C)C(=O)CCCN2C(=O)c3ccccc3C2=O)cc1 | 21 | 0.8 | 8 | 22 | 0.8 | 0
CC(=O)NC1=C(C#N)C(c2ccccc2)c2c(ccc3ccccc23)O1 (stereo unspecified) | 95* | 0.1 | 17 | 91* | 0 | -5
C=CCn1c(C)cc(C(=O)CSc2ccc(NC(C)=O)cc2)c1C | -3 | 0.1 | -6 | 91* | 1 | -1
Nc1c(C(=O)NCc2ccco2)nnn1CC(=O)Nc1ccccc1 | 18 | 1 | 25 | 3 | 0.8 | -1
CCOC(=O)c1nnn(CC(=O)Nc2cc(F)ccc2F)c1C(=O)OCC | 44 | 0.3 | 18 | 68* | 0.6 | 0
COc1ccc(N2CCC(CNC(=O)Nc3cccc(OC)c3)C2)cc1 (stereo unspecified) | 76* | 0.6 | 2 | 40 | 0.2 | -1
CCCn1c(SCc2cc(=O)[nH]c3ccccc23)nc2c1c(=O)n(C)c(=O)n2C | -3 | 1.1 | -11 | -5 | 1 | -6
COc1ccc(-c2nnc(SCC(=O)N(Cc3ccccc3)C(C)(C)C)o2)cc1OC | 2 | 0.6 | 13 | 41 | 1 | -7
CCOc1ccc(NC(=O)c2ccncc2)cc1 | 73* | 0.3 | -29 | 73* | 0.3 | 0
CCOC(=O)N1CCN(C(=O)c2ccc3c(SCC(=O)O)c4c(nc3c2)CCC4)CC1 | 28 | 1 | -2 | 2 | 0.7 | -2
C#CCNc1nc(C)nc2c1nnn2Cc1ccccc1F | 4 | 0.5 | 6 | 52* | 1 | -3
CCOC(=O)C1=C(c2ccccc2)Nc2ncnn2C1c1ccc(OC)c(OC)c1OC (stereo unspecified) | 25 | 0.7 | · | 27 | 0.7 | ·
COc1cc(C(=O)Nc2ccc(N(C)C)cc2)cc(OC)c1OC | 27 | 0.3 | 1 | 70* | 0.7 | -4
CCCCn1nc2cc(C(=O)NCc3ccccc3OC)ccc2c1OCC | 56* | 0.5 | -7 | 47 | 0.4 | 0
O=C1COc2ccc3ccccc3c2CN1 | -4 | 0.9 | 5 | 5 | 1 | 0
O=C(COc1ccccc1)NCCSc1ccccc1 | 60* | 0 | -1 | 97* | 0.4 | 3
Cc1noc(C)c1C(=O)Nc1ccccc1-c1ccccc1 | 19 | 0.8 | -6 | 24 | 0.8 | -1
CCOC(=O)c1ccc2c(c1)nc(SCC(=O)c1ccco1)n2CC | 69* | 0.8 | -2 | 21 | 0.3 | -1
C=C(C)C1CC=C(C)/C(=N/NC(=O)c2ccc(NC(=O)c3cccc(C)c3)cc2)C1 (stereo unspecified) | 62* | 0.4 | · | 59* | 0.4 | ·
COc1cccc(NC(=O)c2nnn(CCc3ccccc3)c2N)c1 | 92* | 0.3 | -2 | 73* | 0.1 | 2
c1ccc(N2CCN(c3cnccn3)CC2)nc1 | -3 | 0.6 | -2 | 42 | 1 | 0
